# Reference: PubChem BioAssay (NCI)
# About 83,000 compounds went through this panel and 20% of them were active in at least one assay; those are over-represented in the sample as a whole.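 Each cell line was grown in a 96-well plate and treated with one concentration of compound for 48 hours. Values below 10 were considered active.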 A number with no mark means an inactive call. Activity calls are given as the source filed them.
# Test system: COLO 205 colon
# Assay: NCI-60 one-dose screen, 48 h (100 = growth as untreated, 0 = no growth, -100 = all killed)
# Details: 10 µM
# Method: Cells are grown in 96 well plates and exposed to the test compound for 48 hours. Compounds are tested at a single concentration, which is 10^-5 M for most compounds. The reported endpoint is percent growth (GI% or GIPRCNT), where numbers from 0 - 100% represent growth inhibition, and numbers from -100% - 0 represent cell death. For example, a value of 40 represents 60% growth inhibition. A value of 0 means no net growth occurred over the course of the experiment. A value of -40 indicates 40% of cells at the beginning of the experiment died by the end of the experiment. A value of -100 means all cells are dead at the end of the experiment.
# NCI-60 Human Tumor Cell Lines Screen was performed using the standard one-dose NCI protocol, which is described in more detail at https://dtp.cancer.gov/discovery_development/nci-60/default.htm.
# Compounds with GIPRCNT values below 10 were considered active. Activity score was based on GIPRCNT using the following formula: […]
# Score is 0 for GIPRCNT values of 100 or above, 50 for GIPRCNT values of 0, and 100 for GIPRCNT values of -100.
row,SMILES,growth
1,O=C(NCCNC(=O)c1ccc([As](O)O)cc1)c1ccc([As](O)O)cc1,100%
2,CNC(=O)Oc1cccc(OC)c1,119%
3,CCOC(=O)c1cnc(SCc2ccc(Cl)c(Cl)c2)nc1N1CC1,67.8%
4,c1ccc([As]=[As]c2ccccc2)cc1 (stereo not given),-89.6% (active)
5,Nc1cccc2c1Oc1ccccc1O2,134%
6,c1ccc2nc(OCCN3CC3)ccc2c1,68.1%
7,CCC(CC)(c1ccccc1)C(OC(N)=O)c1ccccc1 (stereo not given),86.7%
8,CO[C@@H]([CH2][Hg][S]C#N)[C@@H]([CH2][Hg][S]C#N)OC,66.2%
9,COC(C)(C)CCC[C@H](C)C/C=C/C(C)=C/C(=O)OC(C)C,107%
10,Nc1ccc(N)c2c1Oc1ccccc1O2,106%
11,S=P(N1CCCCCC1)(N1CC1)N1CC1,93.9%
12,Oc1ccc(Br)cc1CN1CCN(Cc2ccc(Cl)cc2)CC1,71.1%
13,CC(=O)Oc1ccc(Cl)cc1,107%
14,CC12CC[C@H](O)C=C1/C(=N/O)CC1C2CCC2(C)C1CC[C@@H]2O (stereo not given in full),115%
15,CN(C)P1(N(C)C)=NP(N(C)C)(N(C)C)=NP(N(C)C)(N(C)C)=N1,113%
16,CCCCCN(CCCCC)CC(O)c1ccc(C)c(Cl)c1 (stereo not given),91.3%
17,OC1(c2ccc(Cl)cc2Cl)c2ccccc2C2=NCCN21 (stereo not given),90.6%
18,CC(N)Cc1ccc(O)cc1 (stereo not given),128%
19,O=c1[nH]c2cc(Cl)ccc2n1C1CCN(CCCC(c2ccc(F)cc2)c2ccc(F)cc2)CC1,-88.3% (active)
20,S=P(Nc1ccccc1)(Nc1ccccc1)c1ccccc1,146%

row,SMILES,growth
1,O=C(C(=O)N1CCCC1)c1cn(CCCCCn2cc(C(=O)C(=O)N3CCCC3)c3ccccc32)c2ccccc12,110%
2,Nc1ncnc2c1c(C(=O)NO)cn2C1OC(CO)C(O)C1O (stereo not given),-36.1% (active)
3,O=C(O)c1nn(Cc2ccc(Cl)cc2)c2ccccc12,111%
4,CCN(CC)c1ccc(C=C2C(=O)NC(=S)NC2=O)cc1,104%
5,CC(C)CCC1(CCO)C(=O)NC(=S)NC1=O,107%
6,CC1(C)N=C(N)N=C(N)N1c1ccc(OCCCCOc2ccc(S(=O)(=O)F)cc2)c(Cl)c1,20.4%
7,C=CC(O)CN1CC1CC (stereo not given),114%
8,C#CC1(O)CCC2(C)C(CCC3C4CCC(=O)C4(C)CCC32)C1 (stereo not given),106%
9,CC12CCC(=O)C=C1CCC1C2CCC2(C)C(C(=O)COC(=O)Cc3ccc(N(CCCl)CCCl)cc3)CCC12 (stereo not given),88.5%
10,NCCc1cc(O)c(O)cc1O,106%
11,N#CC(C#N)=Cc1ccc2ccccc2c1,110%
12,CCOc1c(Cl)cc(CNC(C)C(O)c2ccccc2)cc1OC (stereo not given),95%
13,Cc1ccc(C[As+](c2ccccc2)(c2ccccc2)c2ccccc2)cc1,-55.7% (active)
14,CN1C(=O)NC(=O)C(N=Nc2ccc(Cl)cc2)C1=O (stereo not given),137%
15,NC(=O)NC(=O)CI,-62.4% (active)
16,C1CN1c1nc(N2CC2)nc(N2CC2)n1,61.4%
17,CCOc1cc(C=C(C#N)C#N)cc(Br)c1O,103%
18,O=[N+]([O-])c1ccc(F)c([N+](=O)[O-])c1F,115%
19,O=C1NC(=O)C(CN2C(=O)C3(c4ccccc42)[C@H](Cl)C(=O)N3c2ccccc2)C(=O)N1 (stereo not given in full),102%
20,O=[N+]([O-])c1cccc([As]=[As]c2cccc([N+](=O)[O-])c2)c1 (stereo not given),-81.2% (active)
